# LYPLA1 counter – LYPLA1 inhibitors, primary screen, counter-screen for PME1 inhibitor project, biochemical, fluorescence polarization, FP-Rh probe ABPP | recombinant LYPLA1 | inhibition, % at 5.9 µM | hit rate 0.16% among 320,000 | AID 2174, 2009;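 active = inhibition above the mean of all tested compounds plus 3 SD, set per campaign, cut at about 14% in these data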;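 note: inhibitors block serine hydrolase probe labeling of LYPLA1 so polarization falls; 0% = enzyme with DMSO and 100% = wells lacking LYPLA1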
# Target sequence (O75608 whole entry, looked up): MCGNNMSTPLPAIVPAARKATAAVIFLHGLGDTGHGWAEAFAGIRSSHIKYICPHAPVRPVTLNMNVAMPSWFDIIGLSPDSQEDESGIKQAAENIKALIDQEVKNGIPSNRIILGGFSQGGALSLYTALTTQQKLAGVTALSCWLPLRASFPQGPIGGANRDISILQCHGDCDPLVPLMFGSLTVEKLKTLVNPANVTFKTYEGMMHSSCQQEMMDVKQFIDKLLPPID
# PME-1 inh – PME-1 inhibitors via competitive probe labeling, primary screen, biochemical, fluorescence polarization, FP-Rh probe, HTS | Protein phosphatase methylesterase 1 (Homo sapiens), Q9Y570 | recombinant PME-1 | inhibition, % at 5.9 µM | hit rate 0.53% among 320,000 | AID 2130, 2009;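 active = inhibition above the campaign mean of all compounds plus 3 SD, cut at about 26% in these data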;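 note: competitive labeling of PME-1 active site by serine hydrolase directed probe; 0% = PME-1 with DMSO and 100% = wells lacking PME-1 enzyme; inhibitors block probe labeling so polarization falls and inhibition rises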
# PAD4 inh – human PAD4 inhibitors, primary screen, biochemical, fluorescence polarization, 1536-well format. Protein-arginine deiminase type-4 (Homo sapiens), Q9UM07. recombinant PAD4, RCA probe fluorescence polarization. inhibition, % at 6.36 µM. hit rate 0.41% among 330,000. AID 485272, 2010;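 active = percent inhibition above a cutoff equal to the mean of all tested compounds plus 3 SD, cut at about 15% in these data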;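 note: 0% = PAD4 with RCA probe and DMSO and 100% = probe without PAD4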
# Fam108B counter – mouse Fam108B serine hydrolase inhibitors, primary screen, counter-screen for RBBP9 inhibitor project, biochemical, fluorescence polarization. inhibition, % at 9.51 µM. recombinant Fam108B, FP-Rh probe fluorescence polarization. hit rate 0.33% among 300,000;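 active = inhibition above the screen mean inhibition plus 3 SD, computed separately per campaign, cut at about 18% in these data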;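 note: inhibitors lower polarization as less probe binds the enzyme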
# GSTO1 inh – inhibitors of recombinant GSTO1, primary screen, counter-screen for RBBP9 inhibitor project, biochemical, fluorescence polarization. Glutathione S-transferase omega-1 (Homo sapiens), P78417. activity-based probe fluorescence polarization. inhibition, % at 5.96 µM. hit rate 1.1% among 300,000;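 active = inhibition above the campaign mean inhibition plus 3 SD, cut at about 35% in these data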;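 note: 0% = GSTO1-1 with DMSO and 100% = wells lacking GSTO1-1 enzyme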
# Target sequence (P78417 whole entry, looked up): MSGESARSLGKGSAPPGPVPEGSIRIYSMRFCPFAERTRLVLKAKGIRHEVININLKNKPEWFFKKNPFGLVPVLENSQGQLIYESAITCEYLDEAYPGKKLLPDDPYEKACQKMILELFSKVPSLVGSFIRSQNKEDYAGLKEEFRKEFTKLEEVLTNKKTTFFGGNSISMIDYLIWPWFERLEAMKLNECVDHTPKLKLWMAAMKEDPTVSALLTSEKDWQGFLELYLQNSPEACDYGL
# LYPLA2 counter – LYPLA2 inhibitors, primary screen, counter-screen for PME1 inhibitor project, biochemical, fluorescence polarization, FP-Rh probe ABPP. inhibition, % at 5.9 µM. recombinant LYPLA2. hit rate 0.38% among 320,000;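 active = inhibition above the screen-wide mean plus 3 SD, limit set per campaign, cut at about 26% in these data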;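 note: 0% = LYPLA2 with DMSO and 100% = wells lacking LYPLA2 enzyme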
# * hit, by the source's call; nt = no result shown. A selection: hits, their analogues and other compounds. The true share with any hit is near 1.8%.
SMILES,LYPLA1 counter,PME-1 inh,PAD4 inh,Fam108B counter,GSTO1 inh,LYPLA2 counter
O=C1CC(c2ccc(Cl)cc2)c2c(O)cc(O)cc2O1 (stereo not given),-3,3,0,-8,37*,4
Cc1nnc(NC(=O)CSc2nc3ccccc3o2)s1,-3,1,3,-1,37*,2
O=C(CCl)N(C/C=C/c1ccccc1)c1ccc2c(c1)OCCO2,5,2,-1,4,93*,9
CCO[C@H]1OC(C(=O)NCc2nc3ccccc3[nH]2)=C[C@@H](c2ccc3c(c2)OCO3)[C@@H]1CCCO,-1,1,-2,-2,2,1
CCOC(=O)C1CCN(C2=C(NS(=O)(=O)c3ccc(Cl)cc3)C(=O)c3ccccc3C2=O)CC1,2,11,-1,6,18,7
CCNC(=O)c1ccc(CSc2ccc(Cl)cc2)cc1,0,3,-1,-3,-3,9
CCOc1ccc(CNC(=S)N/N=C/c2ccc(OC)c(OC)c2)cc1,-6,0,-1,-1,0,-1
O=C(COC(=O)c1cccc(OC(F)F)c1)Nc1cccc(S(=O)(=O)N2CCCC2)c1,nt,nt,-3,nt,nt,nt
CSCCC(NC(=O)COc1ccccc1)C(=O)NCc1cccs1 (stereo not given),-2,17,-5,4,-2,0
CCN=c1scc(C)n1/N=C/c1ccc(O)c(O)c1O,-4,-4,3,5,69*,-9
COc1ccc(-n2c(C)cc(C(=O)CCl)c2C)cc1,1,10,2,1,97*,-2
COc1ccc(Cc2nnc(SCC(=O)c3ccc(OC)cc3)o2)cc1,-3,3,-1,-4,37*,0
O=S(=O)(Nc1ccc(S(=O)(=O)Nc2nccs2)cc1)c1ccc(Br)cc1,2,9,1,-2,6,3
CNS(=O)(=O)c1cc(C(=O)OCC(=O)NC2CCCc3ccccc32)ccc1Cl (stereo not given),1,28*,2,3,3,5
Oc1ccc(NCc2cccc(OCc3ccc(F)cc3)c2)cc1,3,19,-2,9,77*,16
Cc1ccc(S(=O)(=O)CNC(=S)c2cccc(Cl)c2)cc1,-3,-6,2,-2,38*,2
O=C(CSc1nnc(-c2cnccn2)n1Cc1ccco1)c1ccc2ccccc2c1,-5,-1,-4,-3,38*,0
O=C(Nc1ccc(S(=O)(=O)NC2=NCCCCC2)cc1)c1ccc(Cl)cc1Cl,-2,2,2,-3,-33,3
COC(=O)N1C(=O)[C@](c2ccccc2)(C(C)C)N1C(=O)OC,-1,35*,0,-4,-5,-4
CCc1ccc(-c2ccc(SCC(=O)Nc3nnc(C)s3)nn2)cc1,0,-2,0,6,36*,2
CCOC(=O)c1c(C2CC2)csc1NC(=O)COC(=O)CCS(=O)(=O)c1ccc(C)cc1,-1,1,0,-4,37*,-2
O=C(NNc1c2ccccc2nc2ccccc12)c1ccccc1O,3,54*,1,14,19,11
Cc1ccn(C(=O)c2ccc(NC(=O)C3CCCCC3)cc2)n1,1,15,-1,6,-11,3
Cc1c(CCO)c(=O)n(-c2ccccc2)n1S(=O)(=O)c1c(Cl)cc(Cl)cc1Cl,5,22,-5,-1,37*,2
CC(=O)n1cc(N(C(=O)CCl)c2ccc(C)cc2)c2ccccc21,1,-1,12,-1,70*,2
SMILES,LYPLA1 counter,PME-1 inh,PAD4 inh,Fam108B counter,GSTO1 inh,LYPLA2 counter
O=C(O)c1cc(O)c2c(c1)C(=O)c1cccc(O)c1C2=O,0,5,-3,12,50*,-3
COc1ccc(CCC(=O)N2CCN(c3ccccc3)CC2)cc1OC,1,4,-1,-2,0,2
O=C(C[n+]1ccccc1)Nc1ccc(Oc2ccccc2)cc1,-1,-3,2,2,17,1
Cc1cccc(-n2ccnc2CN2CCC(CO)(Cc3ccccc3)CC2)c1,1,5,-2,1,3,2
O=C(c1sc2ccccc2c1Cl)N1CCN(c2ncccn2)CC1,5,28*,2,9,-1,11
CCOC(=O)c1sc(NC(=O)Nc2cccc(Cl)c2)cc1C,-19,13,-1,25*,-47,-13
COC(=O)CCCC1=CC2=CC(=O)C(C)(OC(=O)c3cnc4ccccc4n3)C(=O)C2=CO1 (stereo not given),20*,25,32*,13,38*,24
Cc1[nH][nH]c(=O)c1C(c1ccc(-c2ccc(Cl)c(Cl)c2)o1)c1c(C)[nH][nH]c1=O,1,6,1,8,35*,9
Cc1ccc(/C=C2/SC(=S)N(c3ccc(S(=O)(=O)Nc4nccs4)cc3)C2=O)cc1,-2,5,-8,-4,5,9
CC1CC1C(=O)OCC(=O)N(C)CC(=O)Nc1ccc(F)cc1 (stereo not given),nt,nt,0,nt,nt,nt
O=C(OCc1nnc(-c2ccccc2)o1)c1cc([N+](=O)[O-])ccc1Cl,-2,1,2,-1,3,8
Cc1ccc(C(=O)OCC(=O)NC2CCS(=O)(=O)C2)c(C)c1 (stereo not given),nt,nt,-7,nt,nt,nt
CC1=C(C(=O)N2CCCC(N3CCN(c4cccc(C(F)(F)F)c4)CC3)C2)OCCO1 (stereo not given),0,0,-1,-2,-1,7
COc1ccc2[nH]cc(CCn3ccc(=O)c(C)c3C)c2c1,1,-5,4,4,5,-2
CC(C)(C)OC(=O)NCCCCC1=CC2=CC(=O)C(C)(OC(=O)c3cnc4ccccc4n3)C(=O)C2=CO1 (stereo not given),17*,18,11,12,19,20
CC1CCN(CCCNC(=O)c2ccc3c(=O)n(CCc4ccccc4)c(=O)[nH]c3c2)CC1,-5,1,-4,-3,-7,-5
CCC(CC)C(=O)OCC(=O)NC12CC3CC(CC(C3)C1)C2,-1,4,-4,-4,37*,0
CC1=C(Nc2ccc(C(=O)O)cc2)C(=O)c2ccccc2C1=O,-7,0,0,2,30,-3
Cc1ncc(CO)c(/C=N/NC(=S)Nc2ccc(Cl)c(Cl)c2)c1O,-7,27*,2,16,-9,0
O=c1cc(N2CCCCC2)c(-c2ccccc2)nn1Cc1c(Cl)cccc1Cl,-4,30*,1,-3,2,2
